In the library only some 19% were active in any assay of this set; here they are far more common.
IL-1B inflam inh – qHTS for Inhibitors of Inflammasome Signaling: IL-1-beta AlphaLISA Primary Screen; THP-1 LPS/ATP IL-1B secretion, AlphaLISA, 16 h; stronger effect = lower value; activity change, % at 57.5 µM; 360,000 tested, 4.7% active; in the data active means activity change below about -50%; inconclusive means mostly about -30% to -49%
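THP-1 cells pretreated 1 hr with compounds (up to 57.5 uM final), then stimulated with LPS (250 ng/mL final) plus ATP (1.25 mM final); secreted IL-1B measured by AlphaLISA after 16 hr, decreased signal indicating inhibition.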
HT1080 IDH1KD tx – qHTS for induction of synthetic lethality in tumor cells producing 2HG: qHTS for the HT-1080-IDH1KD cell line; Potency, µM (top dose mostly 46.1 µM), for the others: at the highest dose activity, negative = toxicity, actives largely listed as cytotoxic; 360,000 tested, 2% active; HT-1080 IDH1 knockdown viability, ATP luminescence, 48 h; AID 686971, 2013;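 further: potency means the concentration at half of the fitted maximal effect; 0% = DMSO wells and -100% = cell-free medium wells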
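CellTiter-Glo luminescence after 48 h compound exposure at 37 degrees C of IDH1-knockdown HT-1080 cells in 5% FBS RPMI. %Activity scaled between DMSO wells and cell-free media wells, with curves fitted and assigned curve classes.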
ELG1 DNA repair – qHTS screen for small molecules that inhibit ELG1-dependent DNA repair in human embryonic kidney (HEK293T) cells expressing luciferase-tagged ELG1 | 330,000 tested, 2.3% active | Potency, µM (doses to about 46.1 µM), without a hit: at the top dose activity change, negative = inhibition, most hits filed as inhibitors | AID 504467, 2011 | HEK293T ELG1-luciferase reporter, luminescence, 16 h; DNA damage induced by 5-fluorouridine; further: potency means the concentration at half of the fitted maximal effect; nearly all actives have a fitted effect of over 55% in size
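Reporter activity after DNA damage by 5-fluorouridine is monitored. Compound-treated cells incubate 16 hr at 37 °C, then ONE-Glo is added for 30 min before luminescence reading.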
HT1080NT lethal – qHTS for induction of synthetic lethality in tumor cells producing 2HG: qHTS for the HT-1080-NT fibrosarcoma cell line; 360,000 tested, 1.6% active; HT-1080-NT fibrosarcoma viability, CellTiter-Glo ATP luminescence, 48 h; Potency, µM (titrated, usually from 46.1 µM), for the others: top-dose activity, negative = less viability, hits mostly cytotoxic;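 further: NT is the 2HG producing partner of a matched IDH1 knockdown line; potency means the concentration at half of the fitted maximal effect; 0% = DMSO-treated cells and -100% = media-only wells without cells; nearly all actives have a fitted effect of over 55% in size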
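HT-1080-NT; 750 cells/well; 5% FBS RPMI; 48 h compound, 37 degrees C; CellTiter-Glo luminescence; curve fitting and curve-class assignment.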
DT40 TDP1 no CPT – qHTS for Inhibitors of human tyrosyl-DNA phosphodiesterase 1 (TDP1): qHTS in cells in absence of CPT. DT40 Tdp1-/- hTDP1 cells, no CPT, ATP luminescence, 48 h. Potency, µM (doses to about 46.2 µM), for inactives: at the highest dose activity change, negative = growth inhibition, hits mostly inhibitors. 420,000 tested, 15% active; further: potency means the concentration at half of the fitted maximal effect; nearly all actives have a fitted effect of over 55% in size
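Readout: luminescence from CellTiter-Glo after 30 min in the dark at RT. Cells: DT40 Tdp1-/- with stable hTDP1, 400/well. Exposure: compounds alone, ≥48 hr, 37 °C.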
TDP1 cell CPT – qHTS for Inhibitors of human tyrosyl-DNA phosphodiesterase 1 (TDP1): qHTS in cells in presence of CPT; chicken DT40 Tdp1-/-;hTDP1 cells + 20 nM CPT, ATP luminescence, 48 h; Potency, µM (top dose mostly 46.2 µM), for inactives: at the highest dose activity change, negative = growth inhibition, actives largely listed as inhibitors; 420,000 tested, 12% active; further: potency means the concentration at half of the fitted maximal effect; nearly all actives have a fitted effect of over 55% in size
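Chicken DT40 Tdp1-/- cells stably complemented with human TDP1 were seeded at 400 cells/well in medium containing 20 nM camptothecin, exposed to pin-transferred compounds, and grown at 37 °C for at least 48 hr. Viability was read as ATP luminescence.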
* = called active by the depositor. Unless noted, the call rests on the fitted dose curve; in most records, active means well fitted curve in the direction sought with a large enough effect; inconclusive means small, poorly fitted or top-dose-only effect, or another doubt; inactive means no such curve, though single readings can be large; an effect the other way counts as inactive or inconclusive. Unless noted, on the % scale 0 is the no-effect control and ±100 the full control effect.

How did CCCN1CC(CSC)C[C@H]2c3cccc4[nH]cc(c34)C[C@H]21 (some centres not stated) do in these assays?
DT40 TDP1 no CPT: -10.2%; TDP1 cell CPT: -11.2%

Results for Cc1cccc(NC(=O)Cn2c(=O)oc3ccccc32)c1C ?
IL-1B inflam inh: -5.5; HT1080 IDH1KD tx: 2.2%; ELG1 DNA repair: 13.4%; HT1080NT lethal: -4.3%; DT40 TDP1 no CPT: inconclusive; TDP1 cell CPT: inconclusive

What do the screens show for `O=C[C@H](O)[C@@H](O)[C@H](O[C@H]1O[C@H](CO)[C@@H](O[C@H]2O[C@H](CO)[C@@H](O)[C@H](O)[C@H]2O)[C@H](O)[C@H]1O)[C@H](O)CO`?
DT40 TDP1 no CPT: -1.8%; TDP1 cell CPT: -6.3%

What do the screens show for `CNC(=S)N(Cc1ccc(OC)cc1)Cc1cc2cccc(C)c2[nH]c1=O`?
IL-1B inflam inh: -18.3; HT1080 IDH1KD tx: 0.0%; ELG1 DNA repair: inconclusive; HT1080NT lethal: -1.7%; DT40 TDP1 no CPT: 20.6µM*; TDP1 cell CPT: 18.4µM*

How did NC(Cc1ccc(Cl)cc1)c1csc(NC(=O)Nc2ccccc2)n1 (configuration not stated) do in these assays?
IL-1B inflam inh: -29.1; HT1080 IDH1KD tx: 18.4µM*; HT1080NT lethal: 23.1µM*; DT40 TDP1 no CPT: 14.6µM*; TDP1 cell CPT: 13µM*

How did CCCCn1c(-c2cccc(F)c2)nc2c1c(=O)[nH]c(=O)n2CC(C)C do in these assays?
IL-1B inflam inh: 21.9; HT1080 IDH1KD tx: 3.1%; ELG1 DNA repair: 2.0%; HT1080NT lethal: 8.8%; DT40 TDP1 no CPT: inconclusive; TDP1 cell CPT: -27.8%

Results for Cc1ccc(CNc2ccc3c(c2)ncn3C(C)(C)C)cc1 ?
IL-1B inflam inh: -20.0; HT1080 IDH1KD tx: -21.6%; ELG1 DNA repair: inconclusive; HT1080NT lethal: -24.2%; DT40 TDP1 no CPT: inconclusive; TDP1 cell CPT: inconclusive

How did O=C(NN1C(=O)c2ccccc2NC1c1ccc([N+](=O)[O-])o1)c1ccccc1 (configuration not stated) do in these assays?
IL-1B inflam inh: -76.3*; HT1080 IDH1KD tx: -15.5%; ELG1 DNA repair: 14.3%; HT1080NT lethal: -15.1%; DT40 TDP1 no CPT: 16.4µM*; TDP1 cell CPT: inconclusive

How did CCCN1CCN(CC2=C(C(=O)OCC)C(c3cccc(OC)c3OC)NC(=O)N2)CC1 (configuration not stated) do in these assays?
DT40 TDP1 no CPT: -25.5%; TDP1 cell CPT: -3.3%

What do the screens show for `COc1cccc(OC)c1C(=O)NCCSC1CCCCC1`?
IL-1B inflam inh: -0.9; HT1080 IDH1KD tx: 3.2%; ELG1 DNA repair: -9.4%; HT1080NT lethal: 1.2%; DT40 TDP1 no CPT: 18.4µM*; TDP1 cell CPT: 13µM*

What do the screens show for `Cc1cc(/C=C2/SC(=S)N(c3ccc([N+](=O)[O-])cc3)C2=O)c(C)n1-c1cccnc1`?
IL-1B inflam inh: 38.9; HT1080 IDH1KD tx: -9.3%; ELG1 DNA repair: -10.8%; HT1080NT lethal: -8.9%; DT40 TDP1 no CPT: 1.03µM*; TDP1 cell CPT: 1.64µM*

What do the screens show for `CC(C)(C)C(c1nc2ccccc2[nH]1)n1c(-c2ccco2)nc2ccccc21` (configuration not stated)?
IL-1B inflam inh: 4.3; HT1080 IDH1KD tx: 4.8%; HT1080NT lethal: 8.9%; DT40 TDP1 no CPT: 20.0%; TDP1 cell CPT: 14.8%

What do the screens show for `Cn1c(N)c(C(=O)COC(=O)Cc2ccc(F)cc2)c(=O)n(C)c1=O`?
IL-1B inflam inh: -1.7; HT1080 IDH1KD tx: 1.5%; ELG1 DNA repair: 0.4%; HT1080NT lethal: 1.4%; DT40 TDP1 no CPT: -9.1%; TDP1 cell CPT: 1.3%

Assay outcomes deposited in PubChem by National Center for Advancing Translational Sciences (NCATS).
